Sampled rows, rich in hits. Any-hit rate of the full collection: about 11%.
USP28 block: inhibitors of human USP28 deubiquitinase; purified USP28, Ub-rhodamine cleavage fluorescence, 30 min; inhibition, % at 25 µM; 47,000 tested, 3% active; AID 1645857, 2021
USP30 block: inhibitors of human USP30 deubiquitinase; Ubiquitin carboxyl-terminal hydrolase 30 (Homo sapiens), Q70CQ3; purified USP30, Ub-rhodamine cleavage fluorescence; inhibition, % at 25 µM; 47,000 tested, 5.3% active
Target sequence (Q70CQ3 whole entry, looked up): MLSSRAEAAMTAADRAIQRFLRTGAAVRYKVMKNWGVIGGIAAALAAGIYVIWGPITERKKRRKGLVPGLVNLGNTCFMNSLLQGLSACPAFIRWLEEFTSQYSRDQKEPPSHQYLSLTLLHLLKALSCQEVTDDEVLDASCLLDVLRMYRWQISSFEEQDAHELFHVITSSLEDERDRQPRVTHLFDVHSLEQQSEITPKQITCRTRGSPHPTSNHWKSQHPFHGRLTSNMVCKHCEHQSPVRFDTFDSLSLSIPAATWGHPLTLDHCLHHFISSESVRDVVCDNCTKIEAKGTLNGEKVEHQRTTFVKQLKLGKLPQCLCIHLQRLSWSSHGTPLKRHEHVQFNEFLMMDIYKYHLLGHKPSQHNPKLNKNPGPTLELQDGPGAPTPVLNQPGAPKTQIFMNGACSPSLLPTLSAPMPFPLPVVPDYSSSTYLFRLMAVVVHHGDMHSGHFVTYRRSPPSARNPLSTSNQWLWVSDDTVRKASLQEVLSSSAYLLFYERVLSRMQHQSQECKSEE
USP17 inh: inhibitors of human USP17 deubiquitinase. inhibition, % at 50 µM. purified USP17, Ub-rhodamine cleavage fluorescence, 3 h. Ubiquitin carboxyl-terminal hydrolase 17-like protein 5 (Homo sapiens), A8MUK1. 47,000 tested, 6.5% active
Active calls of the source: *; i = inactive; . = no result shown. Cut-off read from the data, not from the text of the source: active = inhibition above about 30%; inactive = the rest.

SMILES	USP28 block	USP30 block	USP17 inh
COc1ccc(C(=O)N2CCC(c3ccnc4ccnn34)CC2)cn1	0	21	4
O=C(CN1C(=O)CCOc2ccccc21)N1CCN(c2cccc(C(F)(F)F)c2)CC1	-8	-3	-15
Cc1ccc(-n2nc(C)c3c2NC(=O)CC3C(=O)c2ccc(O)cc2)cc1C (stereo not drawn)	8	0	10
O=C(Nc1cnc(N2CCCCCC2)nc1)c1ccco1	-11	-28	-12
Cc1ccc(-c2nnc(-c3nnn(-c4ccc(C)cc4)c3C)o2)cc1	15	35*	25
CCN(CC)C(=O)Cn1cc(S(=O)(=O)Cc2c(F)cccc2Cl)c2ccccc21	-1	38*	14
O=C(Nc1oc2ccccc2c(=O)c1-c1ccc2c(c1)OCO2)C1CCCCC1	5	26	83*
NCCNC(=O)N1CCc2nc3ccccc3n2C(Cc2ccccc2)C1 (stereo not drawn)	15	21	16
Cc1cc(C(F)(F)F)nc(-n2cc(-c3ccccc3)nn2)n1	-5	13	35*
O=C(Cn1cc(-c2nnco2)c2ccccc21)NC1CCCCC1	0	0	1
O=C(Nc1sc2c(c1C(=O)NCc1cccnc1)CCCC2)c1csnn1	38*	11	49*
Cc1nc(-c2cc(S(=O)(=O)N3CCCCC3)c(C)s2)no1	1	-8	5
CCN(C(=O)c1cc2c(s1)-c1ccccc1OC2)c1ccccc1F	52*	5	22
COc1cccc(CNC(=O)CCC(=O)Nc2ccc3nc(N4CCCCC4)cc(C)c3c2)c1	0	-30	0
COc1cccc(Nc2nc3c(S(=O)(=O)c4ccccc4)nnn3c3ccccc23)c1	.	.	85*
Cn1c(O)c(C2=Nc3ccccc3SC(c3ccc4c(c3)OCO4)C2)c(=O)n(C)c1=O (stereo not drawn)	-3	6	2
COc1ccc(NS(=O)(=O)c2ccc(-c3cnc(C)o3)cc2)cc1	2	-9	-11
Cc1cc(Cl)ccc1NC(=O)CCS(=O)(=O)c1ccc2c(c1)OCC(=O)N2	-9	-8	34*
COc1ccc(NC(=O)CSc2nnc(Cc3cccc4ccccc34)n2C)cc1	60*	7	2
Cc1ccc2c(c1)-c1c(c(C(=O)N3CCN(c4ccccc4)CC3)nn1C)CS2	-260	i	-193
O=C(COc1ccc(Cl)cc1)Nc1onc2c1CCCC2	-1	56*	50*
O=C(Cc1nc(-c2ccccc2)n[nH]1)Nc1ccc(F)cc1F	-6	-21	-19
O=C(Nc1nc(-c2ccccc2)c2ccccc2n1)c1ccc(Cl)cc1	34*	29	0
COc1ccc(CCC(=O)Nc2ccc3nc(N4CCN(c5ncccn5)CC4)cc(C)c3c2)cc1	16	30*	10
Cc1ccc(C(=O)NC(C(=O)OCC(=O)c2cc(C)n(-c3ccc4c(c3)OCO4)c2C)C(C)C)cc1 (stereo not drawn)	17	-8	29
SMILES	USP28 block	USP30 block	USP17 inh
Cc1ncoc1C(=O)N[C@@H]1C[C@@H](Oc2cccc(F)c2)[C@H](O)[C@H]1N(C)C	4	20	0
COc1cccc(CNCC(O)(c2ccccc2)c2ccc(Cl)cc2)c1 (stereo not drawn)	15	24	8
Cc1cc(C)nc(SCC(=O)N(Cc2ccco2)C2(C(=O)Nc3c(C)cccc3C)CCCCC2)n1	27	40*	58*
Cc1nc2cc(N3CC(C(=O)Nc4cccc(C)c4C)CC3=O)ccc2o1 (stereo not drawn)	10	33*	18
O=C(CCc1nnc2ccc(N3CCOCC3)nn12)Nc1ccccc1F	-11	-2	3
COc1ccc(-c2cc(-c3nnc4n3CCCCC4)n(-c3ccccc3)n2)cc1	60*	28	15
COc1ccc(C)cc1NC(=O)CN1CC[C@@H]2[C@@H](c3ccccc3)N(C)C[C@]2(NC(C)=O)C1	10	8	7
COc1ccccc1-c1nc(-c2nnn(-c3ccc(F)cc3)c2C)no1	.	.	12
Cc1ccc(S(=O)(=O)N[C@@H](C(=O)N2CCC(C(=O)N[C@@H](Cc3ccccc3)C(=O)O)CC2)C(C)C)cc1	-2	5	0
COc1ccc2c(Sc3ccc(C)cc3)c(C(=O)N3CCCCC3)[nH]c2c1	0	-6	1
COc1ccc(NS(=O)(=O)c2cc(NC(=O)C3CC3)ccc2N2CCCCC2)cc1	2	6	-3
COC(=O)c1ccccc1NC(=O)C(C)n1nc(-c2ccccc2)c2cc(Cl)ccc21 (stereo not drawn)	-14	-25	-3
O=c1cc(C2CCN(Cc3ccccc3F)CC2)nc(-c2cccnc2)[nH]1	0	13	11
COc1ccc(C2CC(=O)N(c3cccc(F)c3)C(=O)C2)cc1OC	0	-21	-8
COc1cccc(-n2c(=O)[nH]c3c(C(N)=O)nc(C4CCCCC4)nc32)c1	-35	-202	-27
COc1ccc(-c2nc3ccccc3c3nnc(SC(C)C(=O)NC4CC4)n23)cc1 (stereo not drawn)	-7	-5	-3
Cc1ccc(F)cc1S(=O)(=O)N1CCC2(CC1)CC2c1nc(-c2cccnc2)no1 (stereo not drawn)	-4	-9	-12
COc1ccc(-c2cc3n(C)c(C)c(CCC(=O)NCc4ccc(F)cc4)c(=O)n3n2)cc1	17	54*	66*
CC(C)CCNC(=O)c1cnn2c(C(F)(F)F)cc(-c3ccccc3)nc12	-9	-3	-1
Cn1cc(-c2cnc(-c3ccnn3C)nc2)cc1C(=O)NCCc1ccccc1	-1	3	-4
Cc1cccc(NC(=O)c2nc3c(=O)[nH]c4cc(C)ccc4n3n2)c1	-11	-174	35*
COc1ccc(/C=C/C(=O)Nc2ccc3nc(N4CCN(c5ncccn5)CC4)cc(C)c3c2)cc1	0	-11	43*
CNc1cncc(C2CCCN2C(=O)C2CN(S(C)(=O)=O)C2)n1 (stereo not drawn)	0	-1	6
CCOc1ccc2nc(NC(=O)Cc3ccc(OC)c(OC)c3)sc2c1	-11	i	1
COc1ccc(C(=O)N2CC3CCCN3c3ccc(C(F)(F)F)cc32)cc1 (stereo not drawn)	2	-77	4
SMILES	USP28 block	USP30 block	USP17 inh
Cc1cccc(C(=O)N2CCC(Cc3nc(C)cc(-c4nccn4C)n3)CC2)n1	5	28	8
COc1cccc(C(=O)Nc2nnc3n2CCCS3)c1OC	8	25	4
COc1cc(C2CN3C(=O)CN(Cc4ccco4)C(=O)[C@]3(C)c3[nH]c4ccccc4c32)ccc1OC(C)C (stereo partly drawn)	-15	-71	-10
COCCN1CC=CCC2(CCN(Cc3ccc4c(c3)n(C)c(=O)n4C)CC2)C1=O	-9	-9	-7
Cc1ccc(-c2c[nH]cc2C(=O)c2ccc(Br)cc2)cc1	-3	5	1
Fc1ccc(F)c(-c2nnc(-c3ccc(-n4ccnc4)nc3)o2)c1	17	25	47*
CSc1cccc(NC(=O)CCc2ccc3nc(NC(C)=O)sc3c2)c1	11	54*	16
CN1CCN(CCCN2C(=O)C3C(C(=O)Nc4cc(Cl)cc(Cl)c4)C4C=CC3(O4)C2C(=O)NC2CCCCC2)CC1 (stereo not drawn)	-3	-11	1
C[C@]12CCCN(C(=O)CNC(=O)c3ccccc3)[C@H]1CCCC(=O)N2	8	15	7
O=C(Nc1cccc(-c2nc3ccccc3[nH]2)c1)c1cc2ccccc2oc1=O	-3	37*	60*
O=c1[nH]c(C2CCN(S(=O)(=O)c3ccc(S(=O)(=O)N4CCOCC4)cc3)CC2)nc2c1nnn2Cc1ccc(F)cc1	8	2	28
